# Hits are enriched below; roughly 2.3% of the tested compounds scored in any of these assays.
# TRPV1 ag = HTS Assay for Compounds that Act as Agonists of the Vanilloid Receptor 1; Transient receptor potential cation channel subfamily V member 1 (Homo sapiens), Q8NER1; TRPV1-expressing cells, Fluo-8 calcium influx, agonist mode; activation, % at 8.33 µM; hit rate 0.19% among 320,000; AID 540275, 2011; in the data active = activation above about 80%; inconclusive = between about 30% and that limit; also: 0% is about no effect
# Target sequence (Q8NER1 whole entry, looked up): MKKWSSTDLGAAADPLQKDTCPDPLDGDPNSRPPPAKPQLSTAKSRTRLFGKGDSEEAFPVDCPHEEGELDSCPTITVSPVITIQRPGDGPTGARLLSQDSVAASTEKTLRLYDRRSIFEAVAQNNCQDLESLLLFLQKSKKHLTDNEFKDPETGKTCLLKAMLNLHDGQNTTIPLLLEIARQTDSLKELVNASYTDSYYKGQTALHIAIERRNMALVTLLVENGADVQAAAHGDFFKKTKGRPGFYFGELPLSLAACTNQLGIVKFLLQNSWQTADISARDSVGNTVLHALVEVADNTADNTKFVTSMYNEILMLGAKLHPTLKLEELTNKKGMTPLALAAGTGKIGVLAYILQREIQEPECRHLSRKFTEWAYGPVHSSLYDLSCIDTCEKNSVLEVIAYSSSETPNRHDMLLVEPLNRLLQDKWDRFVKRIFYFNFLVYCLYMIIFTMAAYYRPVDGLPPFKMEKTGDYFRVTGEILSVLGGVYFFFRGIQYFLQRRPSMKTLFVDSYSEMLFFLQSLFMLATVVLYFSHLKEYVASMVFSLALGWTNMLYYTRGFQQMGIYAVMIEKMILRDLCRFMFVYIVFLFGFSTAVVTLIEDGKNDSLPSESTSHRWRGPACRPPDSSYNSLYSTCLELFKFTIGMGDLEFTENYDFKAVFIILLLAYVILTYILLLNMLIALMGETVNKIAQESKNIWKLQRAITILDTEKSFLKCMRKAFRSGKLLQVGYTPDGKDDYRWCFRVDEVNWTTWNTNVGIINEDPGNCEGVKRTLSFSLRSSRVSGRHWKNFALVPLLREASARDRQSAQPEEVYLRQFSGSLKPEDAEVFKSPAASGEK
#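 Cells expressing TRPV1 were dye-loaded with Fluo-8 and read kinetically: 10 s baseline, 3 min after compound (agonist portion), then 2 min after EC20 capsaicin (allosteric enhancer portion). Calcium-bound dye fluorescence at 480/520 nm.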
# ELG1 DNA repair = qHTS screen for small molecules that inhibit ELG1-dependent DNA repair in human embryonic kidney (HEK293T) cells expressing luciferase-tagged ELG1; HEK293T ELG1-luciferase reporter, luminescence, 16 h; DNA damage induced by 5-fluorouridine; Potency, µM (series often up to 46.1 µM), for the others: at the highest dose activity change, negative = inhibition, most hits filed as inhibitors; hit rate 2.3% among 330,000; AID 504467, 2011; also: potency is read from the fitted curve at half-maximal effect; % is scaled to controls: 0 for no effect and ±100 for the full control effect; nearly all actives have a fitted effect of over 55% in size
#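 Luminescence from the luciferase reporter, measured 30 min after ONE-Glo reagent at room temperature, was the read-out. Beforehand, 2,000 cells per well were exposed for 16 hr at 37 °C to 5-fluorouridine together with compound or vehicle.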
# FUS suppressor = qHTS for Suppressors of FUS Proteinopathy: Primary screen using FUS-linked yeast assay. S. cerevisiae FUS-expressing, growth rescue, OD600, 24 h. Potency, µM (titrated, usually from 76.6 µM), usual class: activators. hit rate 0.24% among 390,000;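 also: potency is read from the fitted curve at half-maximal effect; plate controls were DMSO vehicle for no effect and reference control for full effect; nearly all actives have a fitted effect of over 55% in size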
#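 Yeast FUS proteinopathy model; galactose-induced FUS (2%), starting OD 0.005. Cpds in dilution series, 24hr, 30C, 99% humidity. Abs 600 nm growth. Pos ctrl CP55940 (top 92uM final); neg ctrl DMSO.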
# Giardia killer = Small Molecules that selectively kill Giardia lamblia: qHTS; Giardia lamblia trophozoite viability; activity change, % at 7.66 µM, hits read low; hit rate 0.15% among 340,000; in the data active = activity change below about -80%; inconclusive = between about -30% and that limit;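 also: parasites exposed to compound for two days anaerobically before the ATP read; % is scaled to controls: 0 for no effect and ±100 for the full control effect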
#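 Luminescence from cellular ATP indicates surviving trophozoites (100 cells/well) following 48 hrs anaerobic compound treatment at 37 deg C; signal develops 15-30 min at room temperature.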
# TRPV1 PAM = HTS Assay for Compounds that Act as Potentiators of the Vanilloid Receptor 1; potentiation, % at 8.33 µM; TRPV1-expressing cells, Fluo-8 calcium influx, capsaicin EC20 potentiation; Transient receptor potential cation channel subfamily V member 1 (Homo sapiens), Q8NER1; hit rate 0.02% among 320,000; in the data active = potentiation above about 80%; inconclusive = between about 30% and that limit; also: 0% is about no effect
#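 TRPV1-expressing cells were cultured overnight at 35.5C and loaded with Fluo-8 calcium dye for 40 to 90 min at room temperature. After a 10 s baseline, compound was added and calcium influx was read kinetically for 3 min (ex 480/em 520 nm).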
# Active calls of the source: *; i = inactive; ? = inconclusive; · = no result shown. Unless noted, calls follow the shape of the dose curve; as a rule, active = well fitted curve in the direction sought with a large enough effect; inconclusive = small, poorly fitted or top-dose-only effect, or another doubt; inactive = no such curve, though single readings can be large; an effect the other way counts as inactive or inconclusive.
SMILES,TRPV1 ag,ELG1 DNA repair,FUS suppressor,Giardia killer,TRPV1 PAM
CCCN(CC1CC1)C(=O)CSc1ncnc2sc(C)c(C)c12,?,18µM*,i,9,-15
Cn1c(/C(C#N)=C(\O)c2ccc([N+](=O)[O-])s2)nc2ccccc21,-2,2%,i,-86*,29
COc1ccccc1-c1nnc(SCCOc2ccccc2C)o1,·,·,i,·,·
COC(=O)c1cc2c(-c3ccccc3)cc3ccccn3c-2c1C(=O)OC,20,23µM*,i,21,-4
CCCS(=O)(=O)NC(=O)C1(C)CCCN(C(=O)c2ccccc2F)C1 (configuration not stated),·,·,i,·,·
C=CCn1c(SCC(=O)N2CCc3ccccc3C2)nc2sc(CC)cc2c1=O,?,23µM*,i,12,5
O=C(CCC1CCCN(C(=O)c2ccccc2Cl)C1)N1CCN(c2ccccn2)CC1 (configuration not stated),-3,?,i,17,-5
COc1cc(OC)c(OC)cc1/C=C1\CCC/C(=C\c2cc(OC)c(OC)cc2OC)C1=O,9,15µM*,i,0,-18
Cc1ccccc1C(=O)Nc1ccc(Br)cn1,?,?,i,6,-5
COCCCNC(=O)c1sc2ncnc(N3CCc4ccccc4C3)c2c1C,6,8.2µM*,i,19,-17
Cc1ccc(NC(=O)C2CCCN(S(=O)(=O)c3cccc4cccnc34)C2)cc1Cl (configuration not stated),·,·,i,·,·
O=C(Nc1cccc(S(=O)(=O)NCc2ccco2)c1)c1cc(-c2ccc(F)cc2)nc2ccccc12,-1,15µM*,i,12,25
CCOC(=O)C(=CNc1ccc(NC2=NCC(C)S2)cc1)C(=O)OCC (configuration not stated),1,6.5µM*,·,-1,-15
CN(C)S(=O)(=O)n1cc(/C=C(\NC(=O)c2ccccc2Cl)C(=O)NCCCn2ccnc2)c2ccccc21,12,21µM*,i,14,24
Cc1ccc(NC(=O)COC(=O)c2cccc3c2C(=O)c2ccccc2C3=O)c(C)c1,-5,10µM*,·,16,5
COC(=O)[C@]12C[C@H](CC(=O)NCC3CCCCC3)C(=O)N(Cc3cccc4ccccc34)C1=C[C@H](C1CCCC1)O[C@@H]2C,·,·,32µM*,·,·
Cc1ccc(CCNC(=O)c2cn(C)c3ccc(S(=O)(=O)N4CCC(C)CC4)cc3c2=O)cc1,·,·,i,·,·
O=S(=O)(c1cccs1)N1CCN(CC(O)COc2cccc(Br)c2)CC1 (configuration not stated),-2,21µM*,i,-4,-5
CCC(C(=O)O)n1ccc2cc(S(=O)(=O)N3CCCCC3)ccc21 (configuration not stated),·,·,i,·,·
O=C1CCCc2cc(S(=O)(=O)NCC3CCC(C(=O)Nc4ccc(Cl)cc4)CC3)ccc2N1 (configuration not stated),·,·,i,·,·
COc1ccc(NC(=O)C2CCN(S(=O)(=O)c3ccc4c(c3)CCCC(=O)N4)CC2)cc1Cl,·,·,i,·,·
CC(=O)N(CCc1ccccc1C)Cc1cc2ccc(C)cc2[nH]c1=O,?,16µM*,i,19,-6
COc1nc(NCCO)nc(Nc2ccccc2F)n1,-3,?,i,-7,110*
CC(C)CCNC(=O)c1ccc2nc(Cc3ccccc3)oc2c1,·,·,i,·,·
CN(c1ccc(OCC(=O)Nc2nc3ccccc3s2)cc1)S(=O)(=O)c1ccccc1,1,8.2µM*,?,-9,-12
SMILES,TRPV1 ag,ELG1 DNA repair,FUS suppressor,Giardia killer,TRPV1 PAM
CCc1ccc(-n2nc3cc(C)c(NC(=O)c4cc(Cl)ccc4OC)cc3n2)cc1,·,·,i,·,·
O=C(NCCc1ccccc1)c1cc(Sc2ccc(F)cc2F)nc2ccccc12,·,·,i,·,·
Cc1[nH]c2ccccc2c1/C=N/Nc1nc(Nc2ccc(F)cc2)nc(N2CCOCC2)n1,2,21µM*,i,-1,0
CC(=O)N1c2ccc(S(=O)(=O)N3CCCCCC3)cc2CC1C(=O)NCc1ccccc1 (configuration not stated),·,·,i,·,·
O=P(c1ccccc1)(c1ccccc1)c1cnc2ccccn12,·,·,i,·,·
Cc1ccc(C)c(CNc2ccc(S(=O)(=O)N3CCCCC3)cc2)c1,3,?,i,13,14
COc1ccc2c(c1)c(=O)c(S(=O)(=O)c1ccc(C)cc1)cn2Cc1ccccc1C,·,·,i,·,·
O=C(c1ccc(CS(=O)(=O)c2ccc(Br)cc2)o1)N1CCN(c2ncccn2)CC1,·,?,i,4,·
CNC(=O)C1CCC(Cn2c(=O)c3sccc3n(CC(=O)NCc3cccc(OC)c3)c2=O)CC1 (configuration not stated),·,·,i,·,·
Cc1cc(C)c2c(CC(=O)Nc3ccc(S(=O)(=O)N4CCCC(C)C4)cc3)coc2c1 (configuration not stated),·,·,i,·,·
NC(=O)c1sc(-c2ccsc2)cc1NS(=O)(=O)c1ccc(C(F)(F)F)cc1,-7,18µM*,i,-14,11
O=C(N/N=C\c1ccccc1)c1ccccc1-n1cccc1,-2,2%,i,-1,3
Cc1cc(C)cc(NC(=O)/C=C/c2ccc([N+](=O)[O-])s2)c1,3,-1%,i,?,-3
CC(=O)Nc1ccc(NC(=O)COC(=O)c2c3c(nc4ccccc24)CCN(Cc2ccccc2)C3)cc1,27,2.3µM*,·,20,1
CSC1=C(C#N)C(c2ccc(Cl)cc2)C2=C(CC(C)(C)CC2=O)N1 (configuration not stated),19,18µM*,·,-5,-13
Cc1nc2c(ccc3nc(NC(=O)C(c4ccccc4)c4ccccc4)sc32)s1,-7,?,i,-22,6
COc1cc(/C=N/Nc2nc(N3CCCCC3)nc(N3CCCCC3)n2)ccc1OC(=O)c1ccco1,-6,6%,·,·,-5
Cc1nc(SCc2nc3ccc(C(=O)c4ccccc4)cc3[nH]2)c2oc3ccccc3c2n1,·,4.6µM*,i,-8,·
O=C(NCC(=O)N1CCN(C/C=C/c2ccccc2)CC1)c1ccc(Br)cc1,·,21µM*,i,-2,·
CCOC(=O)N1CCC(NS(=O)(=O)c2ccc(NC(C)=O)c(Cl)c2)CC1,-1,7.3µM*,i,12,0
Cc1nc2c(ccc3nc(NC(=O)Cc4cccc5ccccc45)sc32)s1,6,5.2µM*,i,8,12
Cc1ccc(NC(=O)CSc2nccn2C2CCCC2)cc1,·,·,i,·,·
CCc1ccccc1NC(=O)Cn1nc2c3cc(F)ccc3n(Cc3cccc(C)c3)cc-2c1=O,·,·,i,·,·
Cc1ccc(S(=O)(=O)C(CNS(=O)(=O)c2cc(F)ccc2F)c2cccs2)cc1 (configuration not stated),·,·,i,·,·
Cc1ccc(F)c(C2C3C=CCC(C)C3C(=O)N2Cc2ccccc2)c1 (configuration not stated),·,·,·,-13,·

# Compound activity from PubChem BioAssay.
